Results on 45 molecules are retold here after publication PMC4336329 (PLoS ONE, 2015).

Hit rate of the full screen: of about 310,000 compounds, about 14,000 (4.5%) showed an effect of 50% or more. Effects have a minus sign here. For the sample, strong results were picked, then their nearest neighbours and some compounds at random.
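Also: peak tail current of the secondary pulse compared with the same well before compound.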

human ether-à-go-go-related gene (hERG) potassium channel, sequence (Q12809 whole entry, looked up): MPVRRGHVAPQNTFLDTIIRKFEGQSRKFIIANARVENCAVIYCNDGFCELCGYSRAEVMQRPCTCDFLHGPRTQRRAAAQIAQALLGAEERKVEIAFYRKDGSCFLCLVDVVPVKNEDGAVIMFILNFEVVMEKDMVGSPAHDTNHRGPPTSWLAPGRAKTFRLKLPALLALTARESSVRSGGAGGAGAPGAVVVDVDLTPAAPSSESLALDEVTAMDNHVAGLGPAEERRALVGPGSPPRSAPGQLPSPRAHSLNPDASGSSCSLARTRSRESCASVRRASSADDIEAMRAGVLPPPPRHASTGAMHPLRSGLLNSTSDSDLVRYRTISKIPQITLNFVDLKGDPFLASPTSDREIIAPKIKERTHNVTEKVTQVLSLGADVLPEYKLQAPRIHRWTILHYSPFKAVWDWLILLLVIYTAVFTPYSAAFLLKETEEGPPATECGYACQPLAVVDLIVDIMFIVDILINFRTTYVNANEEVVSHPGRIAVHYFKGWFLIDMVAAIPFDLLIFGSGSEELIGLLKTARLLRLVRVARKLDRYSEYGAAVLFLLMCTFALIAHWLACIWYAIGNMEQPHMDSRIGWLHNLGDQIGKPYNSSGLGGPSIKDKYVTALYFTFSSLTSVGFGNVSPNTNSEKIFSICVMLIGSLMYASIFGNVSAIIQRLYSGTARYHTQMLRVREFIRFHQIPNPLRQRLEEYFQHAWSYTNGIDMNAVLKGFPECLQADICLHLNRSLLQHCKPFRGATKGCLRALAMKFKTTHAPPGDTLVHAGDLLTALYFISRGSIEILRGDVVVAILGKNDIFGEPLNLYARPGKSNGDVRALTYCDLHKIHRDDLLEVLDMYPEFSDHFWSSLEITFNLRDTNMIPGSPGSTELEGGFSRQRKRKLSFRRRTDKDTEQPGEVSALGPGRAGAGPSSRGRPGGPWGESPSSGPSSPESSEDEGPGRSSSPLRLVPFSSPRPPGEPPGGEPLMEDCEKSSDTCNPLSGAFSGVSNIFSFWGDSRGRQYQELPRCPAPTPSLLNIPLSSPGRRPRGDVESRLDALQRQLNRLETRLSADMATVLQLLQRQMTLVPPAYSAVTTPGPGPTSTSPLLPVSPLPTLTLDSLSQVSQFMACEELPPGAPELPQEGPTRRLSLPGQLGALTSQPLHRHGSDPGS

The experiment addresses human ether-à-go-go-related gene (hERG) potassium channel (human, UniProt Q12809). The experiment is described as follows: primary screen, population patch clamp on CHO cells stably expressing hERG; higher = less effect of the substance.
Regarding `Cc1ccccc1-c1nc(CN2CCC(C(=O)O)CC2)c(C)o1`, the “hERG current change (%, negative = inhibition) at 10uM” value was determined as -18.6%.

Take `Cc1[nH]nc2c1C1(CCN(Cc3ccccc3)CC1)C(C#N)=C(N)O2`: the “hERG current change (%, negative = inhibition) at 10uM” value is -42%.

As for `CCCCn1c(CNC(C)=O)nc2ccccc21`, the “hERG current change (%, negative = inhibition) at 10uM” value is on record as 3.5%.

Regarding `Cn1c(-c2ccccc2)cnc1NCc1cc2c(cc1[N+](=O)[O-])OCO2`, the “hERG current change (%, negative = inhibition) at 10uM” value is listed as -55%.

Turning to `O=C(CNC(=O)c1ccccc1)OCC(=O)N1N=C(c2ccc(Cl)cc2)CC1c1ccco1` (stereo not drawn), the “hERG current change (%, negative = inhibition) at 10uM” value is recorded as -72.5%.

Consider `Clc1cccc(C[n+]2cc(-c3ccccc3)n3c2CCC3)c1.[Br-]`, for which the “hERG current change (%, negative = inhibition) at 10uM” value amounted to -25.7%.

For the molecule `O=C(Nc1ccnn1C1CCN(C(=O)Cc2cccc(Cl)c2)CC1)C1CC1`, the “hERG current change (%, negative = inhibition) at 10uM” value came to -7.34%.

Regarding `O=C(CCC(=O)Nc1ccccc1)NNC(=O)c1ccco1`, the “hERG current change (%, negative = inhibition) at 10uM” value is 8.99%.

Consider `CCC1(C)Cc2c(sc3nnn(CC(=O)Nc4ccccc4)c(=O)c23)CO1` (stereo not drawn), for which the “hERG current change (%, negative = inhibition) at 10uM” value is reported as -27.3%.

`S=C(Nc1ccccc1Oc1ccccc1)NC1CCCC1`: the “hERG current change (%, negative = inhibition) at 10uM” value is on record as -0.79%.

In the case of `COc1ccc(OCC(=O)Nc2ccc3c(c2)nc(CCNC(C)=O)n3C)cc1`, the “hERG current change (%, negative = inhibition) at 10uM” value is given as 13.1%.

`O=C(NC1CC2CCCC(C1)N2Cc1cccs1)c1ccc([N+](=O)[O-])cc1` (stereo not drawn): the “hERG current change (%, negative = inhibition) at 10uM” value is given as -84.3%.

Take `O=C(CSc1nc2ccccc2c(=O)n1-c1ccccc1)NCc1ccc2c(c1)OCO2`: the “hERG current change (%, negative = inhibition) at 10uM” value was 3.23%.

`CCOc1cc(N2CCOCC2)c(OCC)cc1NC(=O)CN1C(=O)N(C)C2(CCCCC2)C1=O`: the “hERG current change (%, negative = inhibition) at 10uM” value is -23.5%.

With `CCOc1ccccc1-c1nc(CN2CCC(C(=O)N3CCOCC3)CC2)c(C)o1`, the “hERG current change (%, negative = inhibition) at 10uM” value is recorded as -5.13%.

Regarding `Cc1c(C(C)NC(=O)Nc2ccc(F)cc2F)cnn1C` (stereo not drawn), the “hERG current change (%, negative = inhibition) at 10uM” value is on record as 15.2%.

On to `CC(C)C[C@H]1CN=C(Nc2ccccc2)N1CC1CCC(C)CC1` (stereo partly drawn), for which the “hERG current change (%, negative = inhibition) at 10uM” value is -50.3%.

In the case of `CCn1ccnc1CN1CCN(CCC(C)C)C(CCO)C1` (stereo not drawn), the “hERG current change (%, negative = inhibition) at 10uM” value is reported as 18.9%.

With `O=C(CCc1ccccc1O)N/N=C/c1ccc(Sc2cccc3cccnc23)o1`, the “hERG current change (%, negative = inhibition) at 10uM” value is on record as 21.8%.

Turning to `CN1CCN(C(=O)CSc2nc(-c3cccs3)ccc2C#N)CC1`, the “hERG current change (%, negative = inhibition) at 10uM” value is given as -4.44%.

With `Cc1cc(C)n2nc(C(=O)OCCOc3ccc(Br)cc3)nc2n1`, the “hERG current change (%, negative = inhibition) at 10uM” value is given as -55.3%.

In the case of `COc1cc2c(c(OC)c1OC)-c1ccc(O)c(=O)cc1[C@@H](N)CC2`, the “hERG current change (%, negative = inhibition) at 10uM” value is listed as -11.8%.

Take `CCc1cc(C(=O)N2CCCC(CCC(=O)N3CCN(c4ccccn4)CC3)C2)no1` (stereo not drawn): the “hERG current change (%, negative = inhibition) at 10uM” value came to -17.4%.

`COc1ccc(CNC(=O)CN(Cc2cccs2)C(=O)CCC(=O)Nc2ccccn2)cc1`: the “hERG current change (%, negative = inhibition) at 10uM” value is -41.1%.

As to `Cc1cc(S(=O)(=O)N2CCOCC2)ccc1OCC(=O)Nc1ccc(F)cc1`, the “hERG current change (%, negative = inhibition) at 10uM” value came out at -18.9%.

Consider `COc1ccc(-c2cc(C(=O)N3CCN(c4ccccn4)CC3)c3ccccc3n2)cc1`, for which the “hERG current change (%, negative = inhibition) at 10uM” value is -5.51%.

Consider `CSc1ccccc1C(=O)NC1CCCN(c2ccc(C(F)(F)F)cn2)C1` (stereo not drawn), for which the “hERG current change (%, negative = inhibition) at 10uM” value turned out to be -4.58%.

On to `CCOc1ccccc1NC(=O)C(Sc1nnnn1C)c1ccccc1` (stereo not drawn), for which the “hERG current change (%, negative = inhibition) at 10uM” value is -21.2%.

Consider `COc1ccc(NC(=O)c2sccc2-n2cccc2)cc1`, for which the “hERG current change (%, negative = inhibition) at 10uM” value was 3.64%.

For the molecule `COc1ccc(CCC(=O)NCCS(=O)(=O)N2CCN(c3ccc(OC)cc3)CC2)cc1`, the “hERG current change (%, negative = inhibition) at 10uM” value is on record as 7.57%.

For the molecule `O=C(OCC(=O)N1CCc2ccccc2C1)c1ccc(N2CCOCC2)c([N+](=O)[O-])c1`, the “hERG current change (%, negative = inhibition) at 10uM” value is listed as -51%.

With `O=C(O)c1ccc(-n2nnnc2SCc2cccc(Br)c2)cc1`, the “hERG current change (%, negative = inhibition) at 10uM” value was found to be 13.2%.

In the case of `CCCN(CC(=O)Nc1ccccc1C)C(=O)c1ccc(N2CCCC2)c([N+](=O)[O-])c1`, the “hERG current change (%, negative = inhibition) at 10uM” value is given as -41.3%.

On to `Cc1ccc(C(=O)NC2CCCN(c3ccc(C(F)(F)F)cn3)C2)cn1` (stereo not drawn), for which the “hERG current change (%, negative = inhibition) at 10uM” value came out at -2.75%.

Turning to `CCCCCCCNC(=O)C1(CC2CC(c3ccc(Cl)cc3)=NO2)CCN(C(=O)c2cc(OCC)c(OCC)c(OCC)c2)CC1` (stereo not drawn), the “hERG current change (%, negative = inhibition) at 10uM” value was 17.6%.

For the molecule `Nc1c(Cl)cc(-c2csc(N3CCCC3c3nc4cc(Cl)c(Cl)cc4n3CCOCCO)n2)cc1Cl` (stereo not drawn), the “hERG current change (%, negative = inhibition) at 10uM” value is on record as -0.601%.

Take `O=C(CN1CCN(c2ccccc2)CC1)NC(=O)NCc1ccco1`: the “hERG current change (%, negative = inhibition) at 10uM” value is listed as 9.72%.

Turning to `COc1ccc(S(=O)(=O)NCC(=O)N(CC(=O)NCc2ccccc2)Cc2ccco2)cc1`, the “hERG current change (%, negative = inhibition) at 10uM” value is -17%.

For `O=C(c1ccccc1Oc1ccc(C(F)(F)F)cc1[N+](=O)[O-])N1CCOCC1`, the “hERG current change (%, negative = inhibition) at 10uM” value was 1.22%.

Turning to `CCOC(=O)NC(C(Cl)(Cl)Cl)S(=O)(=O)c1ccccc1` (stereo not drawn), the “hERG current change (%, negative = inhibition) at 10uM” value came to -6.98%.

As for `O=C(CCC(=O)N1CCN(S(=O)(=O)c2ccc(Cl)cc2)CC1)NCc1ccccc1`, the “hERG current change (%, negative = inhibition) at 10uM” value was -14.8%.

In the case of `COc1ccc(C(=O)NC2CCN(CC(=O)NCc3cccc(OC)c3)CC2)cc1`, the “hERG current change (%, negative = inhibition) at 10uM” value is recorded as -19.9%.

Consider `COc1ccccc1NC(=O)Nc1nc(CC(=O)NCc2ccc(F)cc2)cs1`, for which the “hERG current change (%, negative = inhibition) at 10uM” value was -11.4%.

For `CC(C)c1ccc2nc(NC(=O)C3CC3)sc2c1`, the “hERG current change (%, negative = inhibition) at 10uM” value is listed as -55%.

With `O=C(Nc1cccc(Cl)c1)OC1CN2CCC1CC2` (stereo not drawn), the “hERG current change (%, negative = inhibition) at 10uM” value is given as 29.5%.
